# Results taken from PubChem BioAssay.
# Active and inactive are the calls of the source.
# Legend:
# [1] = test system: PRMT1 (protein arginine N-methyltransferase 1); experiment: small molecules binding arginine methyltransferase PRMT1 – biochemical, small-molecule microarray, 635 nm fluorescence, primary screen (AID 1088); conditions: higher = more signal;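 also: binding of Prmt1 protein to compounds spotted on small-molecule microarray slides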
# [2] = growth effects on S. cerevisiae YJM789 – YJM789 clinical isolate, OD600, 24 h, basal, primary screen (AID 1089); conditions: higher = more signal, called active from +8 up or from −8 down;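 also: growth of clinical yeast isolate S. cerevisiae YJM 789 seeded 1000 cells per well; test concentration not given here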
# [3] = S. pombe growth modifiers, basal conditions – strain 972, OD600, 24 h, no modulator, primary screen (AID 1090);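 also: basal condition with compound alone and no growth modifier present; test concentration not given here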; conditions: S. pombe 972 growth, higher = more signal, called active from +8 up or from −8 down
# [4] = budding yeast growth modifiers under rapamycin – strain BY4716, OD600, 96 h, primary screen (AID 1091); also: test concentration not given here; conditions: S. cerevisiae BY4716 + rapamycin, higher = more signal, called active from +8 up or from −8 down
# [5] = molecular target: Torsin-1A-interacting protein 2 (Homo sapiens) (UniProt Q8NFQ8); experiment: small molecules binding lysate-expressed LULL1 – cell lysate, human LULL1 lysate, 635/667 nm fluorescence, primary screen (AID 1092); conditions: small-molecule microarray, hLULL1 lysate binding, 635 nm fluorescence; higher = more signal;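 also: probe is lysate of COS7 cells overexpressing human LULL1; score merges per-feature 667 nm fluorescence with signal-to-noise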
# [6] = optical density change of DRC41 E. coli – strain DRC41, OD650, 24 h, E. coli filamentation project, primary screen (AID 1093);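 also: MC1000 strain lacking acrAB efflux and sulA so SOS filamentation is blocked; test concentration not given here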; conditions: E. coli DRC41 growth, higher = more signal, called active from +8 up or from −8 down
# [7] = probe aLefty2 binding to arrayed compounds – biochemical, biotinylated probe, 635/667 nm fluorescence, primary screen (AID 1094); conditions: small-molecule microarray, higher = more signal;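 also: score merges spot fluorescence near 667 nm with spot signal-to-noise ratio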
# [8] = test system: Noggin (protein binding on small-molecule microarray); experiment: small molecules binding Noggin protein – biochemical, 635/667 nm fluorescence, primary screen (AID 1095); conditions: 635 nm fluorescence, higher = more signal;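 also: score merges 667 nm feature fluorescence with signal to noise over triplicate slides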
# [9] = molecular target: Neurogenic locus notch homolog protein 3 (Homo sapiens) (UniProt Q9UM47); experiment: small molecules binding NOTCH3 protein – biochemical, 635/667 nm fluorescence, primary screen (AID 1096); conditions: small-molecule microarray, 635 nm fluorescence, higher = more signal
# [10] = probe aEGFR binding to arrayed compounds – biochemical, biotinylated probe, 635/667 nm fluorescence, primary screen (AID 1097); conditions: small-molecule microarray, higher = more signal;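 also: probe is a biotinylated anti-EGFR antibody binding compounds printed on slides; score combines fluorescence near 667 nm and signal to noise of each spot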
# [11] = test system: Plasmodium falciparum Sir2 (PF13_0152, Sir2A); experiment: Plasmodium falciparum Sir2A binding compounds – biochemical, small-molecule microarray, 635 nm fluorescence, primary screen (AID 1098); conditions: fluorescence 635 nm, higher = more signal;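 also: score merges spot fluorescence intensity with its signal-to-noise ratio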
# [12] = probe aDKK1 binding to arrayed compounds – biochemical, biotinylated probe, 635/667 nm fluorescence, primary screen (AID 1099); conditions: small-molecule microarray, higher = more signal;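 also: score merges 667nm spot fluorescence with signal to noise across triplicate slides; reference of the scale not given here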
# [13] = probe aCHRDL2 binding to arrayed compounds – biochemical, biotinylated probe, 635/667 nm fluorescence, primary screen (AID 1100); conditions: small-molecule microarray, higher = more signal
# [14] = change in splice reporter luminescence, either direction, cell-based, HEK293, spliceosome inhibition project, primary screen (AID 1101); conditions: HEK293 splicing luciferase reporter, 24 h, higher = more signal, called active from +8 up or from −8 down;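 also: HEK293 cells carrying a splicing-competent luciferase reporter gene; test concentration not given here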
# [15] = molecular target: Fibroblast growth factor 10 (Homo sapiens) (UniProt O15520); experiment: compounds binding fibroblast growth factor 10 – biochemical, small-molecule microarray, 635 nm fluorescence, primary screen (AID 1102); conditions: FGF10 binding, fluorescence 635 nm, higher = more signal
# [16] = test system: glycogen synthase kinase-3 (GSK3A per assay name; protocol says GSK3B); experiment: compounds binding glycogen synthase kinase-3 – biochemical, small-molecule microarray, 635 nm fluorescence, GSK3A, primary screen (AID 1103); conditions: fluorescence 635 nm, higher = more signal; also: the record names both GSK3A and GSK3B
# [17] = molecular target: Epidermal growth factor receptor (Homo sapiens) (UniProt P00533); experiment: compounds binding epidermal growth factor receptor – biochemical, small-molecule microarray, 635 nm fluorescence, primary screen (AID 1104); conditions: EGFR binding, higher = more signal;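 also: score merges 667 nm emission intensity with spot signal to noise over triplicate slides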
# [18] = molecular target: Follistatin-related protein 3 (Homo sapiens) (UniProt O95633); experiment: compounds binding follistatin-related protein 3 – biochemical, small-molecule microarray, 635 nm fluorescence, primary screen (AID 1105); conditions: FSTL3 binding, higher = more signal;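 also: score merges emission near 667 nm and signal to noise per printed spot across three slides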
# [19] = molecular target: Dickkopf-related protein 1 (Homo sapiens) (UniProt O94907); experiment: small molecules binding DKK1 protein – biochemical, small-molecule microarray, 635 nm fluorescence scan, primary screen (AID 1106); conditions: higher = more signal;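 also: score merges emission near 667 nm with signal to noise over three replicate slides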
# [20] = test system: Inhibin beta A chain (activin A); experiment: small molecules binding activin A – biochemical, small-molecule microarray, 635 nm fluorescence scan, primary screen (AID 1107); conditions: INHBA, higher = more signal;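 also: mouse activin A protein probed at 4.33 µg/mL on printed slides; score merges bound-protein fluorescence near 667 nm with spot signal-to-noise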
# Fibroblast growth factor 10 (Homo sapiens), sequence (O15520 whole entry, looked up): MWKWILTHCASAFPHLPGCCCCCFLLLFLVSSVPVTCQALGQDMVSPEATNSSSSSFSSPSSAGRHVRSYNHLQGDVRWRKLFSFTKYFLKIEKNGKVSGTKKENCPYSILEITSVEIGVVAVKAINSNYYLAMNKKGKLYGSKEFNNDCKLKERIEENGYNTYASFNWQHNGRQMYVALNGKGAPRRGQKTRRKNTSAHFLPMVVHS
# Dickkopf-related protein 1 (Homo sapiens), sequence (O94907 whole entry, looked up): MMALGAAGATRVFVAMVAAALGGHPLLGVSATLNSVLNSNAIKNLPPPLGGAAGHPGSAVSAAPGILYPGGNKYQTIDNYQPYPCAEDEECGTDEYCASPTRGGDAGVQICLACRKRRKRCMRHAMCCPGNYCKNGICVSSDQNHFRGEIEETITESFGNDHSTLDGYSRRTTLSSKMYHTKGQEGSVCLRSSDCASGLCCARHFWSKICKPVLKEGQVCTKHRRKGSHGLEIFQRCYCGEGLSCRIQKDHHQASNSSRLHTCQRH
# Torsin-1A-interacting protein 2 (Homo sapiens), sequence (Q8NFQ8 whole entry, looked up): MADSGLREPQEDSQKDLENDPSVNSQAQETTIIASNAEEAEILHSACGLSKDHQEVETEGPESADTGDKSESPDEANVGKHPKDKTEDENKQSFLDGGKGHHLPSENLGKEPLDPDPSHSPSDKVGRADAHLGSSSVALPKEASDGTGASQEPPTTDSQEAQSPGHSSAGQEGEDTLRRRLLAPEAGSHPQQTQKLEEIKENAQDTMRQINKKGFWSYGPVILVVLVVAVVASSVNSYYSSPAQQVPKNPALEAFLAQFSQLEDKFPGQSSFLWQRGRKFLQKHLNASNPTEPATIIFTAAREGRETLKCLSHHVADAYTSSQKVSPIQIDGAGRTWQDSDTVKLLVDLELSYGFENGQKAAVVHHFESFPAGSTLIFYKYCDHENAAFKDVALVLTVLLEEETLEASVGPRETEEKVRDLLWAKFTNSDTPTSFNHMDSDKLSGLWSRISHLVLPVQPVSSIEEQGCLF
# Follistatin-related protein 3 (Homo sapiens), sequence (O95633 whole entry, looked up): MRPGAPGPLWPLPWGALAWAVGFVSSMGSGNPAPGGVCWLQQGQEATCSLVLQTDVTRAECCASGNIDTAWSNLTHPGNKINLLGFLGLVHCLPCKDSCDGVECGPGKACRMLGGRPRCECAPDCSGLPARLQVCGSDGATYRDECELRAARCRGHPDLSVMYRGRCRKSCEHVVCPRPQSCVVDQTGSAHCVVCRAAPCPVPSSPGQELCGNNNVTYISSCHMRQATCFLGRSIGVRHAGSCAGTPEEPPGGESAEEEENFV
# Neurogenic locus notch homolog protein 3 (Homo sapiens), sequence (Q9UM47 whole entry, looked up): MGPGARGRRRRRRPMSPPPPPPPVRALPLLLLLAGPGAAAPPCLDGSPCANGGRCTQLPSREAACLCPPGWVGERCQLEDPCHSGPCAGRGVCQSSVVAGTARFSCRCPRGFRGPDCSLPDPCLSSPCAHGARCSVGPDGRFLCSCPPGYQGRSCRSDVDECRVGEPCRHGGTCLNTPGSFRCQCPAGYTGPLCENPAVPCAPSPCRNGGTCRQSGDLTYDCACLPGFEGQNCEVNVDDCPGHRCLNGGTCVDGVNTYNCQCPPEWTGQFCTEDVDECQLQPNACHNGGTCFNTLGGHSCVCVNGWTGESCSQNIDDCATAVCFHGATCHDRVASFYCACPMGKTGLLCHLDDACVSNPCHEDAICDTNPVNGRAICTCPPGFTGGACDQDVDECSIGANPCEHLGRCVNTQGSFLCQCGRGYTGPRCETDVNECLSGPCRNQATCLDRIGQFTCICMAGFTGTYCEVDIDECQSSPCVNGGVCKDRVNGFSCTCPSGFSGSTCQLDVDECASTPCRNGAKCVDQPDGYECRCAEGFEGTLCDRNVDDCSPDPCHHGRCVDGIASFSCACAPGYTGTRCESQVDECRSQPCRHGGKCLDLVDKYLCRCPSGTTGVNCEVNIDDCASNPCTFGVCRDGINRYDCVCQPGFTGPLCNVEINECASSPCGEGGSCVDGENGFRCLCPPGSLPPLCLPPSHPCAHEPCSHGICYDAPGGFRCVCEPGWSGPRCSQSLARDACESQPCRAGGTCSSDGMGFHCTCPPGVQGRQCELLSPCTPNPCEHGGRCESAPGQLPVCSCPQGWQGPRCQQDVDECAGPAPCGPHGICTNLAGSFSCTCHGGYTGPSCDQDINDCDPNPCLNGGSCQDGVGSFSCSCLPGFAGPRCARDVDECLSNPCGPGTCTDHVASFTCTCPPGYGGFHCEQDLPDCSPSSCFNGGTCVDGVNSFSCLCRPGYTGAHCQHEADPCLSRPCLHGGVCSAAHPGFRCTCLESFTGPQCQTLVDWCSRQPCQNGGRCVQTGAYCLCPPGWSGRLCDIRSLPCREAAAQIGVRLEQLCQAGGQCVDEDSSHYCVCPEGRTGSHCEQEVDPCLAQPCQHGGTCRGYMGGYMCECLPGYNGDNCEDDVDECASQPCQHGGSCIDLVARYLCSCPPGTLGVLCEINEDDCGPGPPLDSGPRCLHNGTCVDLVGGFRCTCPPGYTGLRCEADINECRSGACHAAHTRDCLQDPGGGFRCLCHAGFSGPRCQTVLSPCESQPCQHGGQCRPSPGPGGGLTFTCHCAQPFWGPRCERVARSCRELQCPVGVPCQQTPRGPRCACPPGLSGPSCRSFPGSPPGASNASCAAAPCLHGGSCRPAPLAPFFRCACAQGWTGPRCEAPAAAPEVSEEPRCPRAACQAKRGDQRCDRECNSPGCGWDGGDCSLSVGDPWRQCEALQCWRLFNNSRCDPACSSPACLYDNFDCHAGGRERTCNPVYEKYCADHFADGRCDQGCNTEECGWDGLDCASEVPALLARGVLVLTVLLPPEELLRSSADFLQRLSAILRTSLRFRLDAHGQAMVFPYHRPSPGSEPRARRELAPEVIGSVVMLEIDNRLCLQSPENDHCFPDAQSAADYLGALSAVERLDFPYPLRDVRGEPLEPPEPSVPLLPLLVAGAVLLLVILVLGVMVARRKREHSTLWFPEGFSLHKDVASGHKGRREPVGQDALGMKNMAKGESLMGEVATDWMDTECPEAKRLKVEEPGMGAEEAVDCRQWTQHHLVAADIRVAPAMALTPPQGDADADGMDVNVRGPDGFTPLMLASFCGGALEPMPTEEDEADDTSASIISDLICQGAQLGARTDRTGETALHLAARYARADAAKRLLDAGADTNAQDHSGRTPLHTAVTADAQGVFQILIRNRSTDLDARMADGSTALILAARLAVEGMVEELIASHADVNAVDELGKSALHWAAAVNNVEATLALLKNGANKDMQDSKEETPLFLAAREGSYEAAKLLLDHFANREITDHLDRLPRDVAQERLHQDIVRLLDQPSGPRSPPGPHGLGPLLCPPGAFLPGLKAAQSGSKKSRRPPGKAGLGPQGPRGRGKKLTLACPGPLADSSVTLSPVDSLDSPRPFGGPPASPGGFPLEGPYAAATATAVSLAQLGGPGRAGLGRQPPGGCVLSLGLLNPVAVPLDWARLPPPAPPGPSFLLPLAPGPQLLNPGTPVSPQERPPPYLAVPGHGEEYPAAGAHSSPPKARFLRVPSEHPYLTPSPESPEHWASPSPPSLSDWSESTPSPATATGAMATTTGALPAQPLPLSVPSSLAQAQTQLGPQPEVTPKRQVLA
# Epidermal growth factor receptor (Homo sapiens), sequence (P00533 whole entry, looked up): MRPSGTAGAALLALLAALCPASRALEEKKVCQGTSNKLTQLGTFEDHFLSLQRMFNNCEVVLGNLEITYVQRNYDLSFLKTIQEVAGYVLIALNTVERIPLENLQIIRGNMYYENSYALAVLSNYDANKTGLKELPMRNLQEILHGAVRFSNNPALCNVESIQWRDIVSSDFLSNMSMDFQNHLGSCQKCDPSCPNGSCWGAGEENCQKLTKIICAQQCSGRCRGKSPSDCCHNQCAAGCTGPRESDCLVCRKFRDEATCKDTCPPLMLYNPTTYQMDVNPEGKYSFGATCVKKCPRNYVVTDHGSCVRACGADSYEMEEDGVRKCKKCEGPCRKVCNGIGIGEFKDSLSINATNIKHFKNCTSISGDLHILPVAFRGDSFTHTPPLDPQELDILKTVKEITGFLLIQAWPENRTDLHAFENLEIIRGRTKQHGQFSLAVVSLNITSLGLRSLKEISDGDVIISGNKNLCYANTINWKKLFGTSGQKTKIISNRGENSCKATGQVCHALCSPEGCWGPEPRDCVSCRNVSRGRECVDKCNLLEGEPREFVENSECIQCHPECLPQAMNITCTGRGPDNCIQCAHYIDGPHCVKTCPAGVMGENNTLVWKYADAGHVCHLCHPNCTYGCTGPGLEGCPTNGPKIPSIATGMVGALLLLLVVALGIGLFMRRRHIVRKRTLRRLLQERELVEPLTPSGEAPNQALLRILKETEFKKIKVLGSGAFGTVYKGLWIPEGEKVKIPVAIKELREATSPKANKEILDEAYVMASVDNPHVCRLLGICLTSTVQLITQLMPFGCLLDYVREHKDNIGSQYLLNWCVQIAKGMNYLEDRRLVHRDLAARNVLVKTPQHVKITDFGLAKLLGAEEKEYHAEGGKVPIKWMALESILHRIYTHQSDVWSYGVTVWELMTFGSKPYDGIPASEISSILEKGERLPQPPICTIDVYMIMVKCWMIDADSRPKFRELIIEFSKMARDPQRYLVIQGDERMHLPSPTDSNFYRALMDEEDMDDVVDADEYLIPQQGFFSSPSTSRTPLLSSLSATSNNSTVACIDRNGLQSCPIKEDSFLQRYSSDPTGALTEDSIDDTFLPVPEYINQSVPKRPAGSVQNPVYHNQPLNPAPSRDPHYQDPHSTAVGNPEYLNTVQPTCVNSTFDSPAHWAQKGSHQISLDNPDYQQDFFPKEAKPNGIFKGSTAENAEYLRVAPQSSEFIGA
smiles,measurement,setting,value
O=C1[C@H]2[C@H]3[C@H](O)[C@H](O)CC(=NOCc4ccccc4)[C@H]3CC[C@H]2C(=O)N1Cc1ccc2c(c1)OCO2,composite z-score,[1],0.437
same,z-score,[2],-0.627 (inactive)
same,z-score,[3],-0.674 (inactive)
same,z-score,[4],-1.53 (inactive)
same,composite z-score,[5],1.1
same,z-score,[6],1.26 (inactive)
same,composite z-score,[7],-0.0766
same,composite z-score,[8],0.273
same,composite z-score,[9],0.546
same,composite z-score,[10],0.0102
same,composite z-score,[11],0.297
same,composite z-score,[12],-0.208
same,composite z-score,[13],-0.424
same,z-score,[14],0.889 (inactive)
same,composite z-score,[15],0.322
same,composite z-score,[16],0.238
same,composite z-score,[17],0.338
same,composite z-score,[18],0.534
same,composite z-score,[19],0.582
same,composite z-score,[20],0.157
CC(C)=CCCC(C)=CCON=C1C[C@@H](O)[C@@H](O)[C@@H]2[C@@H]3C(=O)N(C[C@@H]4CCCO4)C(=O)[C@@H]3CC[C@H]12,composite z-score,[1],1.56
same,z-score,[2],0.46 (inactive)
same,z-score,[3],0.948 (inactive)
same,z-score,[4],0.036 (inactive)
same,composite z-score,[5],1.39
same,z-score,[6],0.362 (inactive)
same,composite z-score,[7],-0.111
same,composite z-score,[8],0.987
same,composite z-score,[9],1.08
same,composite z-score,[10],0.122
same,composite z-score,[11],0.346
same,composite z-score,[12],-0.257
same,composite z-score,[13],-0.762
same,z-score,[14],0.91 (inactive)
same,composite z-score,[15],1.37
same,composite z-score,[16],1.25
same,composite z-score,[17],1.29
same,composite z-score,[18],1.39
same,composite z-score,[19],1.46
same,composite z-score,[20],1
CCc1cc2c(nc1CC)CCN(CCC(C)=NO[C@@H](C)c1cn([C@H](CO)Cc3ccccc3)nn1)C2,composite z-score,[1],-0.329
same,z-score,[2],0.687 (inactive)
same,z-score,[3],0.22 (inactive)
same,z-score,[4],-0.215 (inactive)
same,composite z-score,[5],0.559
same,z-score,[6],-0.189 (inactive)
same,composite z-score,[7],0.0336
same,composite z-score,[8],0.42
same,composite z-score,[9],0.438
same,composite z-score,[10],-0.0679
same,composite z-score,[11],0.6
same,composite z-score,[12],-0.102
same,composite z-score,[13],0.0143
same,z-score,[14],0.113 (inactive)
same,composite z-score,[15],-0.122
same,composite z-score,[16],-0.32
same,composite z-score,[17],0.253
same,composite z-score,[18],0.474
same,composite z-score,[19],0.436
same,composite z-score,[20],1.29
O=C1C=C[C@@H](O)[C@@H]2[C@@H]3C(=O)N(C[C@@H]4CCCO4)C(=O)[C@@H]3CC[C@@H]12,composite z-score,[1],-0.168
same,z-score,[2],0.026 (inactive)
same,z-score,[3],-0.479 (inactive)
same,z-score,[4],0.818 (inactive)
same,composite z-score,[5],0.276
same,z-score,[6],0.656 (inactive)
same,composite z-score,[7],-0.139
same,composite z-score,[8],0.54
same,composite z-score,[9],0.541
same,composite z-score,[10],-0.0208
same,composite z-score,[11],0.27
same,composite z-score,[12],-0.0602
same,composite z-score,[13],-0.454
same,z-score,[14],0.186 (inactive)
same,composite z-score,[15],0.513
same,composite z-score,[16],0.496
same,composite z-score,[17],0.645
same,composite z-score,[18],0.591
same,composite z-score,[19],1.17
same,composite z-score,[20],0.451
COC(=O)[C@@H]1CC[C@H](C)[C@@H](c2ccc(C)cc2)N1C(=O)c1ccc(C=NOCC[C@@H]2C=C[C@H](OC(C)=O)[C@@H](COC(C)=O)O2)cc1,composite z-score,[1],0.903
same,z-score,[2],1.09 (inactive)
same,z-score,[3],1.58 (inactive)
same,z-score,[4],1.81 (inactive)
same,composite z-score,[5],0.105
same,z-score,[6],0.411 (inactive)
same,composite z-score,[7],-0.0736
same,composite z-score,[8],0.647
same,composite z-score,[9],0.792
same,composite z-score,[10],-0.0397
same,composite z-score,[11],0.35
same,composite z-score,[12],-0.33
same,composite z-score,[13],-0.684
same,z-score,[14],0.566 (inactive)
same,composite z-score,[15],0.402
same,composite z-score,[16],0.637
same,composite z-score,[17],0.49
same,composite z-score,[18],0.644
same,composite z-score,[19],0.948
same,composite z-score,[20],0.323
CC(C)=NOC[C@@H](C)[C@H](OCc1ccccc1)C(C)C,composite z-score,[1],-0.465
same,z-score,[2],0.682 (inactive)
same,z-score,[3],-0.207 (inactive)
same,z-score,[4],0.752 (inactive)
same,composite z-score,[5],-0.602
same,z-score,[6],0.0184 (inactive)
same,composite z-score,[7],-0.127
same,composite z-score,[8],1.06
same,composite z-score,[9],-1.12
same,composite z-score,[10],-0.0656
same,composite z-score,[11],-0.229
same,composite z-score,[12],-0.0423
same,composite z-score,[13],0.631
same,z-score,[14],-0.159 (inactive)
same,composite z-score,[15],-0.822
same,composite z-score,[16],-1.06
same,composite z-score,[17],-0.602
same,composite z-score,[18],-0.664
same,composite z-score,[19],-0.355
same,composite z-score,[20],0.927
C#CCCCON=C1C[C@@H](O)[C@@H](O)[C@@H]2[C@@H]3C(=O)N(c4ccc(F)cc4F)C(=O)[C@@H]3CC[C@@H]12,composite z-score,[1],0.108
same,z-score,[2],-0.326 (inactive)
same,z-score,[3],-0.117 (inactive)
same,z-score,[4],-1.3 (inactive)
same,composite z-score,[5],-0.261
same,z-score,[6],0.336 (inactive)
same,composite z-score,[7],-0.124
same,composite z-score,[8],0.561
same,composite z-score,[9],0.0521
same,composite z-score,[10],-0.112
same,composite z-score,[11],0.191
same,composite z-score,[12],-0.19
same,composite z-score,[13],-0.71
same,z-score,[14],0.0714 (inactive)
same,composite z-score,[15],-0.0402
same,composite z-score,[16],0.225
same,composite z-score,[17],0.259
same,composite z-score,[18],0.218
same,composite z-score,[19],0.302
same,composite z-score,[20],-0.263
CCCCC#C[C@@H]1C=C[C@H](Oc2ccc(C(=O)OC)cc2)[C@@H](COC(=O)OCC)O1,composite z-score,[1],0.888
same,z-score,[2],0.143 (inactive)
same,z-score,[3],-19.5 (active)
same,z-score,[4],-0.611 (inactive)
same,composite z-score,[5],0.508
same,z-score,[6],0.197 (inactive)
same,composite z-score,[7],-0.115
same,composite z-score,[8],0.198
same,composite z-score,[9],0.531
same,composite z-score,[10],-0.0051
same,composite z-score,[11],0.716
same,composite z-score,[12],0.015
same,composite z-score,[13],-0.334
same,z-score,[14],0.545 (inactive)
same,composite z-score,[15],0.785
same,composite z-score,[16],0.277
same,composite z-score,[17],0.385
same,composite z-score,[18],1.05
same,composite z-score,[19],0.414
same,composite z-score,[20],0.273
O=C1CCCC=C1C(O)CCCCBr (stereo not given),composite z-score,[1],-0.25
same,z-score,[2],-3.03 (inactive)
same,z-score,[3],-20.8 (active)
same,z-score,[4],-1.04 (inactive)
same,composite z-score,[5],1.7
same,z-score,[6],0.518 (inactive)
same,composite z-score,[7],0.263
same,composite z-score,[8],1.03
same,composite z-score,[9],0.474
same,composite z-score,[10],-0.0742
same,composite z-score,[11],1.09
same,composite z-score,[12],0.763
same,composite z-score,[13],0.653
same,z-score,[14],-0.793 (inactive)
same,composite z-score,[15],0.404
same,composite z-score,[16],-0.115
same,composite z-score,[17],0.0038
same,composite z-score,[18],1.18
same,composite z-score,[19],0.945
same,composite z-score,[20],1.26
O=C(NN=C1C[C@@H](O)[C@@H](O)[C@@H]2[C@@H]3C(=O)N(C4CCCCC4)C(=O)[C@@H]3CC[C@@H]12)OCc1ccccc1,composite z-score,[1],-0.492
same,z-score,[2],0.313 (inactive)
same,z-score,[3],-0.452 (inactive)
same,z-score,[4],-0.157 (inactive)
same,composite z-score,[5],-0.181
same,z-score,[6],0.572 (inactive)
same,composite z-score,[7],-0.372
same,composite z-score,[8],-0.248
same,composite z-score,[9],0.256
same,composite z-score,[10],-0.0262
same,composite z-score,[11],0.174
same,composite z-score,[12],0.261
same,composite z-score,[13],0.515
same,z-score,[14],0.662 (inactive)
same,composite z-score,[15],0.0342
same,composite z-score,[16],0.0686
same,composite z-score,[17],-0.0311
same,composite z-score,[18],0.524
same,composite z-score,[19],-0.0447
same,composite z-score,[20],-0.347
